ChEMBL document CHEMBL1961873, “Compounds: GSK PKIS; Assays: Nanosyn kinase panel” (2012)
“And” between values parts separate entries of the source, which are not always exact repeats. Equal entries are not always repeated.

Assays:
[1] = molecular target: Ribosomal protein S6 kinase alpha-6 (Homo sapiens) (UniProt Q9UK32); conditions: at 1 µM;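 also: each value is a mean inhibition of RSK4 from a GSK PKIS panel screen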
[2] = molecular target: T1, Serine/threonine-protein kinase Sgk1 (Homo sapiens) (UniProt O00141); conditions: at 0.1 µM
T1 sequence (whole entry): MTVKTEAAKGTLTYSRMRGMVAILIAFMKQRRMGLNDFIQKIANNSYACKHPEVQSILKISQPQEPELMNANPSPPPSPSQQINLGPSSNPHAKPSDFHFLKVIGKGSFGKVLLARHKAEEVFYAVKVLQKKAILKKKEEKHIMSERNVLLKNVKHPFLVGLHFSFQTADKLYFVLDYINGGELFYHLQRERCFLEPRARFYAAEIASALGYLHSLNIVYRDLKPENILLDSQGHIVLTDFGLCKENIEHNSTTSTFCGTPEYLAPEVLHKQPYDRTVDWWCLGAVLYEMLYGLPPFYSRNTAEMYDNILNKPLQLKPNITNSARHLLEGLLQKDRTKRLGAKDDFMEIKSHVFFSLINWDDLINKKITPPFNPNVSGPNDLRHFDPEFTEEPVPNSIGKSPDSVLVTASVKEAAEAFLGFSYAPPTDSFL

[3] = molecular target: T1, Serine/threonine-protein kinase Sgk1 (Homo sapiens); conditions: at 1 µM
[4] = molecular target: T2, Serine/threonine-protein kinase Sgk2 (Homo sapiens) (UniProt Q9HBY8); conditions: at 0.1 µM
T2 sequence (whole entry): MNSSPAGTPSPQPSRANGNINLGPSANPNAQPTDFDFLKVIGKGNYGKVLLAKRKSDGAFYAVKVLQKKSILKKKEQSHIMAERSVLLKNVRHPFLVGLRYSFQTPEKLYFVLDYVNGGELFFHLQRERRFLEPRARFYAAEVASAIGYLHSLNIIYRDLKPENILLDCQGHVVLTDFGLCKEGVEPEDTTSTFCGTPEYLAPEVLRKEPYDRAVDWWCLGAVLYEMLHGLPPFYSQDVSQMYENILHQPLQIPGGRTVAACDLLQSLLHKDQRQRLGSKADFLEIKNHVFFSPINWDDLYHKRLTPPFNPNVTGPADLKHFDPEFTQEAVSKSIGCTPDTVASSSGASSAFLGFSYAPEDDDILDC

[5] = molecular target: T2, Serine/threonine-protein kinase Sgk2 (Homo sapiens); conditions: at 1 µM
[6] = molecular target: T3, Serine/threonine-protein kinase Sgk3 (Homo sapiens) (UniProt Q96BR1); conditions: at 0.1 µM
T3 sequence (whole entry): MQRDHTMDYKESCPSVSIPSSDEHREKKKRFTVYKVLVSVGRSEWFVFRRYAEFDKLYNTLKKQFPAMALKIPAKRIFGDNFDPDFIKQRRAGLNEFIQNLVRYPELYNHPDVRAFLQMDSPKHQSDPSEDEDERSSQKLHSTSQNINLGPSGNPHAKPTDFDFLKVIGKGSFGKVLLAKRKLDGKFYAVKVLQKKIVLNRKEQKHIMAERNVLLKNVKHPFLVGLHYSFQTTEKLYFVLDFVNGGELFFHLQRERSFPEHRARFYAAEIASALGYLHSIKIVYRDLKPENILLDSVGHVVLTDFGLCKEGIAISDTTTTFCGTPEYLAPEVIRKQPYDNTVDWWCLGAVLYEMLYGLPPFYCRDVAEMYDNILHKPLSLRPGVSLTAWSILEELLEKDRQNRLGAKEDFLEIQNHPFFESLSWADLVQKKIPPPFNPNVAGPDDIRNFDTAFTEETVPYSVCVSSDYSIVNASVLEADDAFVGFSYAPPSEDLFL

[7] = molecular target: T3, Serine/threonine-protein kinase Sgk3 (Homo sapiens); conditions: at 1 µM
[8] = molecular target: 5'-AMP-activated protein kinase catalytic subunit alpha-1 (Homo sapiens) (UniProt Q13131); conditions: at 0.1 µM
[9] = molecular target: 5'-AMP-activated protein kinase catalytic subunit alpha-1 (Homo sapiens) (UniProt Q13131); conditions: at 1 µM
[10] = molecular target: 5'-AMP-activated protein kinase catalytic subunit alpha-2 (Homo sapiens) (UniProt P54646); conditions: at 0.1 µM
[11] = molecular target: 5'-AMP-activated protein kinase catalytic subunit alpha-2 (Homo sapiens) (UniProt P54646); conditions: at 1 µM
[12] = molecular target: T4, NUAK family SNF1-like kinase 1 (Homo sapiens) (UniProt O60285); conditions: at 0.1 µM
T4 sequence (whole entry): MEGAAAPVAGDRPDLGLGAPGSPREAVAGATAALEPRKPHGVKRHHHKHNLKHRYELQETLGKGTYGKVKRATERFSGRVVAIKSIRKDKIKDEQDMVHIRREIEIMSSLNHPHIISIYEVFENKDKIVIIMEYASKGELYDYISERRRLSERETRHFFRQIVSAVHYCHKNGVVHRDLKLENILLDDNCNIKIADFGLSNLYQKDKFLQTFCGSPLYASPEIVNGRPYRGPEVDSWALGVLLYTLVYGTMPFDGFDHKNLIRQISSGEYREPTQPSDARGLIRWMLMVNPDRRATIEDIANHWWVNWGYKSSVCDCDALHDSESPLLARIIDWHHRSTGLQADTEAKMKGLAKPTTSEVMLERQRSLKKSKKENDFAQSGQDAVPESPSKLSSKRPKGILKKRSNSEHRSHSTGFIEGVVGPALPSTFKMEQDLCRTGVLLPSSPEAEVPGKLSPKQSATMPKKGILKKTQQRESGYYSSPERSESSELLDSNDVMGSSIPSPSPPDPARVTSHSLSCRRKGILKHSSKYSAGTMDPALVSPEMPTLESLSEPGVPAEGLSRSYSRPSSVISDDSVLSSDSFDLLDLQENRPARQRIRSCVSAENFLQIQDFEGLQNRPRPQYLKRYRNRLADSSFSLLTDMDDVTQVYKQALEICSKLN

[13] = molecular target: T4, NUAK family SNF1-like kinase 1 (Homo sapiens); conditions: at 1 µM
[14] = molecular target: T5, Serine/threonine-protein kinase BRSK1 (Homo sapiens) (UniProt Q8TDC3); conditions: at 0.1 µM
T5 sequence (whole entry): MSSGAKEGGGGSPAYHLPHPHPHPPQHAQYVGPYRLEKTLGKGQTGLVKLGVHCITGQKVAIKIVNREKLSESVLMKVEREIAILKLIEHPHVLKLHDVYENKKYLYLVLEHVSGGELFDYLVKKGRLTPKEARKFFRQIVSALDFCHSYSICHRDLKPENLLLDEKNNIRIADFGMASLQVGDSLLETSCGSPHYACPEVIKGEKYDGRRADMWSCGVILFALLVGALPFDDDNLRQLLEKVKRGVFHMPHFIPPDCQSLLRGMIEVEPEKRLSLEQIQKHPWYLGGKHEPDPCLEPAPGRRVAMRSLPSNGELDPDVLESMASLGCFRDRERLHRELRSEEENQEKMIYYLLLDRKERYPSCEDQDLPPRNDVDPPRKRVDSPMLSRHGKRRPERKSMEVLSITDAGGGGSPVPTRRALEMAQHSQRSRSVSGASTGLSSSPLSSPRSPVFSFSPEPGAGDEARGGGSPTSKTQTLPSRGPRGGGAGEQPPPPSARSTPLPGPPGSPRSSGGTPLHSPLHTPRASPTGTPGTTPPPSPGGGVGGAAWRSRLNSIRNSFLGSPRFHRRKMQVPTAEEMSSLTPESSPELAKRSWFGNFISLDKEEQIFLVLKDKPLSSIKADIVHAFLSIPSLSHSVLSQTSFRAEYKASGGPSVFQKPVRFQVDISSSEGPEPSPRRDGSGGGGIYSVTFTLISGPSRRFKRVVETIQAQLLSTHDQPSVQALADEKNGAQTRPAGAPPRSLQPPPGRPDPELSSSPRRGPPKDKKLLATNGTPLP

[15] = molecular target: T5, Serine/threonine-protein kinase BRSK1 (Homo sapiens); conditions: at 1 µM
[16] = molecular target: T6, Serine/threonine-protein kinase BRSK2 (Homo sapiens) (UniProt Q8IWQ3); conditions: at 0.1 µM
T6 sequence (whole entry): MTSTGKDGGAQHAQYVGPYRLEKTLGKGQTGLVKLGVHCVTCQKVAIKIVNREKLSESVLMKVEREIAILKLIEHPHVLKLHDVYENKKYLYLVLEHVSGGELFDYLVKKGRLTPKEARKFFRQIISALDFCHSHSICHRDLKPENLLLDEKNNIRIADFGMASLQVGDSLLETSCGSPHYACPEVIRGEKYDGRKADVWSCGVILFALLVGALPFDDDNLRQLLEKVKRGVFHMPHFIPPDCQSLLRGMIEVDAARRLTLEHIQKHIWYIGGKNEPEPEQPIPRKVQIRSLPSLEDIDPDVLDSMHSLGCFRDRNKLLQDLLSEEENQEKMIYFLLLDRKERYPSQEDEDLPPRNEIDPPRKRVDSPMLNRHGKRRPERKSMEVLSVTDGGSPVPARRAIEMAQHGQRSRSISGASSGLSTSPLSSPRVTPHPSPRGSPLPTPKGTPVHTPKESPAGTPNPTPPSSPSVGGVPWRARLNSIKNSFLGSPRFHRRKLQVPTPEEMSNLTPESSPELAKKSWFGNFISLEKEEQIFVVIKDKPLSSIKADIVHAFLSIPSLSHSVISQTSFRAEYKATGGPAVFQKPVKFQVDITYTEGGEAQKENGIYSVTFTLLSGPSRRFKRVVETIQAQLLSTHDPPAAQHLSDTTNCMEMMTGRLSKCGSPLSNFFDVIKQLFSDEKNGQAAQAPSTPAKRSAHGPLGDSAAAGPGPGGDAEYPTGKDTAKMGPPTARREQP

[17] = molecular target: T6, Serine/threonine-protein kinase BRSK2 (Homo sapiens); conditions: at 1 µM
[18] = molecular target: Calcium/calmodulin-dependent protein kinase type 1D (Homo sapiens) (UniProt Q8IU85); conditions: at 0.1 µM
[19] = molecular target: Calcium/calmodulin-dependent protein kinase type 1D (Homo sapiens) (UniProt Q8IU85); conditions: at 1 µM
[20] = molecular target: Calcium/calmodulin-dependent protein kinase type II subunit alpha (Homo sapiens) (UniProt Q9UQM7); conditions: at 0.1 µM;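 also: reported values are averages (mean inhibition of CAMK2A)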
Chain of Calcium/calmodulin-dependent protein kinase type II subunit alpha (Homo sapiens) (Q9UQM7 whole entry): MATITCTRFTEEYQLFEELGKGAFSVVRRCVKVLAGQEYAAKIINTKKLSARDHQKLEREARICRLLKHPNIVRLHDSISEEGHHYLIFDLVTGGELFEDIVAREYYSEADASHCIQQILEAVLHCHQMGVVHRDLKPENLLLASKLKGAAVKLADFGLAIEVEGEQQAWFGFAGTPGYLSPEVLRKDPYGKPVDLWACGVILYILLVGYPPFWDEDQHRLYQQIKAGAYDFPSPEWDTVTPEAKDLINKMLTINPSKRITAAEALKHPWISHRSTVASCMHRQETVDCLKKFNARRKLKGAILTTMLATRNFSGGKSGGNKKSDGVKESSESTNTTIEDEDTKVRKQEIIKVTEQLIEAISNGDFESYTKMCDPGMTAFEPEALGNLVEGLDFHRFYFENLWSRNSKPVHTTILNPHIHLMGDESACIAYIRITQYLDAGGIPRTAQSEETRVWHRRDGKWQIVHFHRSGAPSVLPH

Chain of Ribosomal protein S6 kinase alpha-6 (Homo sapiens) (Q9UK32 whole entry): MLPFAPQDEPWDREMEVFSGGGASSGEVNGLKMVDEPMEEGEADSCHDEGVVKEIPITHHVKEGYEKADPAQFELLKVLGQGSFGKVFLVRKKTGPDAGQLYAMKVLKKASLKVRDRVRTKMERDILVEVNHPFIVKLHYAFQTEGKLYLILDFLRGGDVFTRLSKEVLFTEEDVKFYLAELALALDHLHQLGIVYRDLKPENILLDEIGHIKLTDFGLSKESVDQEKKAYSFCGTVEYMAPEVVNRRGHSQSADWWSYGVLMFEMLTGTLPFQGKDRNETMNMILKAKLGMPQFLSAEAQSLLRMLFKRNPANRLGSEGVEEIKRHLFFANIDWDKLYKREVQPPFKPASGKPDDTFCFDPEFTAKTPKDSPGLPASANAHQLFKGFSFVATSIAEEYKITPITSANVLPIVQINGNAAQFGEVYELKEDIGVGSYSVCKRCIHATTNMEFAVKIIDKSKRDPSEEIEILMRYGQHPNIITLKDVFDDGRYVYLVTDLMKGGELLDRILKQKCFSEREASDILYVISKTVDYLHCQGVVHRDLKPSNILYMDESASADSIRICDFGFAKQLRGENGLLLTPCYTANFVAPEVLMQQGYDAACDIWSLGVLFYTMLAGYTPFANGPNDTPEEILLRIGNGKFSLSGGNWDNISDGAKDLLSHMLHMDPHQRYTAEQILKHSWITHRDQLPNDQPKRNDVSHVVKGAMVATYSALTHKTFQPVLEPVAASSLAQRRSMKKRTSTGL
Chain of 5'-AMP-activated protein kinase catalytic subunit alpha-2 (Homo sapiens) (P54646 whole entry, looked up): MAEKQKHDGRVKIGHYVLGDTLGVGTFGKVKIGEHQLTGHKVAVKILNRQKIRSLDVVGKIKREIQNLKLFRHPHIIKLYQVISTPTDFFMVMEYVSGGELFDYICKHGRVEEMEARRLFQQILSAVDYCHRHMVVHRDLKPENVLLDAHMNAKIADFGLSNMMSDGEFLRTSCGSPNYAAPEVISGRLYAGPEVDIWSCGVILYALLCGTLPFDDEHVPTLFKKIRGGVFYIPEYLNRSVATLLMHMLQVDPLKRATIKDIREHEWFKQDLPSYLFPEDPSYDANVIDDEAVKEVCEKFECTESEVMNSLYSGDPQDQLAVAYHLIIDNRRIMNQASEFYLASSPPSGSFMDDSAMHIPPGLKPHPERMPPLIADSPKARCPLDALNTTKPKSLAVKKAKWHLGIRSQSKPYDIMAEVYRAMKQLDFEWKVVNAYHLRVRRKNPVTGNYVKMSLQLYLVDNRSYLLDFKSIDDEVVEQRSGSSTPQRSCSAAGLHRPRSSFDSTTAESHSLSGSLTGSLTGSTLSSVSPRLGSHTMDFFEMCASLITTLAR
Chain of Calcium/calmodulin-dependent protein kinase type 1D (Homo sapiens) (Q8IU85 whole entry, looked up): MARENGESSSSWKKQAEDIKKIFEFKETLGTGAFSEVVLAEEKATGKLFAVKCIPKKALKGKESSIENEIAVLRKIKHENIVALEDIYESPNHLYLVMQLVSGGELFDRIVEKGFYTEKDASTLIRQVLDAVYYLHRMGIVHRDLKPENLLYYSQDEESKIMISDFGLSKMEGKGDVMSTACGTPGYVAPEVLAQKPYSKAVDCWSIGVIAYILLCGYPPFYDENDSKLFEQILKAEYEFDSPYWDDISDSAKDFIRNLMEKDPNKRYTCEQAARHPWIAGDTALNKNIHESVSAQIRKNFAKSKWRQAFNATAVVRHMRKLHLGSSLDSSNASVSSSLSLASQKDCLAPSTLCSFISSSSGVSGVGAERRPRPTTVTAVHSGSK
Chain of 5'-AMP-activated protein kinase catalytic subunit alpha-1 (Homo sapiens) (Q13131 whole entry, looked up): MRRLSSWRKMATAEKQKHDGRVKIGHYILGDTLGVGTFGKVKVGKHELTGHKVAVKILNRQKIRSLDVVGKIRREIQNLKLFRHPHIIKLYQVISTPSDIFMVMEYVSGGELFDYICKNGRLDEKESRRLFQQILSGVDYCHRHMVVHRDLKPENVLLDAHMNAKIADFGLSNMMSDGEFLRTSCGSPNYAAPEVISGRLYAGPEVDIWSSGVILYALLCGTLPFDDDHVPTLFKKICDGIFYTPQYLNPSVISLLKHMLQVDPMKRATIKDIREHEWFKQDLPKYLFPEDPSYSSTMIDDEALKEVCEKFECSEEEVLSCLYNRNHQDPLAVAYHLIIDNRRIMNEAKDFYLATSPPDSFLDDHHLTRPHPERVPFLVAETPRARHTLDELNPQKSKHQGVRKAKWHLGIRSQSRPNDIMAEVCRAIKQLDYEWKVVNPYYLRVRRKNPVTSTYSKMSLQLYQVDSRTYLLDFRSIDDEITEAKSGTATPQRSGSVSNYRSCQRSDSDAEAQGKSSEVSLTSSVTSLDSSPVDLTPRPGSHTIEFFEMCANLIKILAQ

| SMILES | inhibition [1] | inhibition [2] | inhibition [3] | inhibition [4] | inhibition [5] | inhibition [6] | inhibition [7] | inhibition [8] | inhibition [9] | inhibition [10] | inhibition [11] | inhibition [12] | inhibition [13] | inhibition [14] | inhibition [15] | inhibition [16] | inhibition [17] | inhibition [18] | inhibition [19] | inhibition [20] |
| --- | --- | --- | --- | --- | --- | --- | --- | --- | --- | --- | --- | --- | --- | --- | --- | --- | --- | --- | --- | --- |
| CN(C)CCNC(=O)Nc1ccc(N(C)c2ccnc(Nc3ccc(CS(C)(=O)=O)cc3)n2)cc1 | 3.59% | 3.14% | 3.11% | 0.71% | -2.21% | 3.61% | 0.64% | 2.62% | 5.07% | 2.24% | 7.2% | 14.5% | 57.9% | 2.43% | 5.89% | 2.14% | 4.34% | 0.53% | 1.18% | 4.92% |
| O=C1Nc2ccccc2/C1=C1\CCc2cc(O)ccc21 | 37.6% | 6.47% | 19.2% | 2.24% | 10.2% | 2.61% | 5.81% | 5.27% | 13.4% | 5.22% | 14.3% | 16.2% | 60.8% | 3.95% | 16.9% | 5.82% | 20.1% | 1.02% | 3.43% | 3.85% |
| CC(C)c1ccc(-c2cc(-c3c[nH]nc3-c3ccccn3)ccn2)cc1 | -0.11% | 1.94% | 0.95% | 3.97% | 3.85% | 0.19% | -1.62% | -0.34% | -1.2% | 0.19% | 2.31% | -1.39% | 0.75% | 0.75% | -0.92% | 0.14% | 0.33% | -0.78% | 0.06% | -0.6% |
| CN1CCN(Cc2ccc(-c3cc4ncnc(Nc5ccc(OCc6cccc(F)c6)c(Cl)c5)c4s3)o2)CC1 | 2.87% and 4.99% | 2.87% and 4.63% | 3.57% and 7.64% | 1.23% and 4.49% | 1.46% and 3.55% | 1.48% and 4.43% | 2.48% and 5.69% | 2.4% and 5.32% | 3% and 5.69% | 3.72% and 4.13% | 4.56% and 5.82% | 0.69% and 0.76% | 4.56% and 2.98% | 0.8% and -0.05% | 2.8% and -0.24% | 2.16% and 1.05% | 4.75% and 4.26% | 0.32% and 0.88% | 2.5% and 0.41% | 0.12% and 4.61% |
| Nc1ncnc2occ(-c3ccc(NC(=O)Nc4cc(C(F)(F)F)ccc4F)cc3)c12 | 9.97% and 5.9% | 1.7% and 0.49% | 3.4% and 1.19% | -0.51% and 1.78% | 2.34% and 2.65% | 1.18% and 0.24% | 1.67% and -1.01% | 2.02% and -1.41% | 1.94% and -0.8% | -0.22% and 3.36% | 0.27% and -2.18% | 5.01% and 0.14% | 6.07% and 1.77% | 1.75% and -1.05% | 9.34% and -0.75% | 2.02% and -1.66% | 6.92% and 0.75% | 1.85% and -1.45% | 4.86% and 2.86% | 2.82% and -3.6% |
| CC1(C)CC(n2cnc(-c3ccc(F)cc3)c2-c2ccnc(N)n2)CC(C)(C)N1 | 0.95% | 1.68% | 5.28% | -3.17% | -3.03% | 1.34% | 1.32% | 0.3% | 1.1% | 3.69% | 0.53% | 0.87% | 1.37% | 1.5% | 4.7% | 1.41% | 5.87% | -0.53% | 2.41% | -2.87% |
